MITF TRPM1 HTS: MITF TRPM1 promoter activation in melanoma cells; SK-MEL-5 TRPM1-promoter luciferase, 24 h; % of positive control, neutral wells = 0; activation, % at 12.5 µM; 0.75% of 300,000 active;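 active = mean activation of at least 80% with every replicate also reaching 80%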;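 note: 0% = neutral control wells and 100% = parthenolide positive control wells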
AHR activator: human AHR activation | P35869 | AHR-responsive luciferase reporter cells, luminescence | activation, % at 5 µM | 2.5% of 320,000 active | AID 2796; in the data active = activation above about 47%;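 note: 0% = vehicle wells and 100% = reference agonist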
Target sequence (P35869 whole entry, looked up): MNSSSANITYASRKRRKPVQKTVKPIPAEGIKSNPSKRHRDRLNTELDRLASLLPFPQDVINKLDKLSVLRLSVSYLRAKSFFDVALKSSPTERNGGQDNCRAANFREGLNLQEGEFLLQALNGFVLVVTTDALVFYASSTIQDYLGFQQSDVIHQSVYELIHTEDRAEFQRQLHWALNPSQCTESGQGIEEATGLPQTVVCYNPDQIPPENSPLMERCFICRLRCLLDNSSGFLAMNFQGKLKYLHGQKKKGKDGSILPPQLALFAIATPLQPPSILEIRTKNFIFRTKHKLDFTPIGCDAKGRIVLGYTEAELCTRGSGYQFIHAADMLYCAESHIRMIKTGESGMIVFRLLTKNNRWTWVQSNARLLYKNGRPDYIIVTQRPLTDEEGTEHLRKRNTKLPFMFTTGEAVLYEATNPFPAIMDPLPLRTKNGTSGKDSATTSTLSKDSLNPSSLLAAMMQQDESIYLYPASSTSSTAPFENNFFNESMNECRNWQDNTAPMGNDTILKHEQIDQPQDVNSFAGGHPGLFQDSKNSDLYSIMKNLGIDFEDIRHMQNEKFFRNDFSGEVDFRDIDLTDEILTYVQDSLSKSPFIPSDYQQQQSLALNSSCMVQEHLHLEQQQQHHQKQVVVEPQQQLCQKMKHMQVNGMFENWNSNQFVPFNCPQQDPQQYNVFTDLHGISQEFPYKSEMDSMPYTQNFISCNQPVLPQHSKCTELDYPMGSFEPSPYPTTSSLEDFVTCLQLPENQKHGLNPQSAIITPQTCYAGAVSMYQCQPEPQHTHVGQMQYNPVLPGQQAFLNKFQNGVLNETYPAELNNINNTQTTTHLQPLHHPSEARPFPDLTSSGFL
Wnt act: activates Wnt/beta-catenin signaling in a reporter cell assay; activation, % at 9.35 µM; activator, plate reader; 1.2% of 300,000 active; AID 743398; in the data active = activation above about 30%, passing the limit was not always enough;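 note: 0% = neutral control wells and 100% = positive control wells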
esBAF inh: SWI/SNF esBAF complex inhibition; mouse ES cells, Bmi1-luciferase knock-in reporter, 24 h; 100% = twice the neutral-well signal; reporter increase, % at 12.5 µM; 2% of 350,000 active; in the data active = activation above about 40%;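 note: 0% = median of the plate's neutral control wells and 100% = double that signal; a rise in the Bmi1 reporter signal indicates esBAF inhibition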
GAA850 FXN act: activators of GAA850 frataxin (FXN) promoter. HEK293 lucGAA850 FXN promoter luciferase reporter, 24 h; percent of 10 µM SAHA response. activation, % at 6 µM. 0.56% of 360,000 active;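 active = activation above the average of all compounds screened plus 3 SD, cutoff fixed separately per campaign, cut at about 7.5% in these data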;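 note: 0% = DMSO wells and 100% = 10 µM SAHA wells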
GAA30 FXN cntr: counter-screen for GAA850 frataxin promoter activators: GAA30 promoter activation; HEK293 lucGAA30 FXN promoter luciferase, 24 h; DMSO = 0%, 5 µM ipriflavone = 100%; activation, % at 6 µM; shares compounds with GAA850 FXN act; 66% of 1,900 active;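 active = mean activation above the mean of solvent-only control wells plus 3 SD, cut at about 22% in these data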;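 note: counterscreen of GAA850 promoter hits where activity marks nonselective or luminescence artifacts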
GAA850 confirm: confirmation of GAA850 frataxin (FXN) promoter activators; shares compounds with GAA850 FXN act; HEK293 lucGAA850 FXN promoter luciferase reporter, 24 h; 100% = activation by SAHA; activation, % at 6 µM; 86% of 1,900 active;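 active = mean activation above a set limit taken from the primary screen, cut at about 8% in these data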;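 note: 0% = DMSO wells and 100% = 10 µM SAHA wells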
Active calls of the source: *; ? = inconclusive; . = no result given. Only some compounds are listed: those with a hit (about 4.2% of all), similar ones and a draw of the others.

SMILES	MITF TRPM1 HTS	AHR activator	Wnt act	esBAF inh	GAA850 FXN act	GAA30 FXN cntr	GAA850 confirm
Oc1sc(C=Nc2ccccc2)c2ccccc12	40	50*	58*	77*	8.2*	125*	42*
CCCNC(=O)N(C)C[C@H]1Oc2ncc(C#CC3(O)CCCC3)cc2C(=O)N([C@H](C)CO)C[C@@H]1C	.	.	.	0	.	.	.
COc1cccc(S(=O)(=O)N2C[C@@H](O)COC[C@H]3O[C@@H](CC(=O)N4CCCCC4)CC[C@@H]32)c1	.	.	.	0	.	.	.
COc1ccc(S(=O)(=O)Nc2ccccc2OC)cc1C	-3	1	.	1	8.9*	10	7
COc1cc(/C=C2\Oc3cc(O)ccc3C2=O)ccc1O	78	1	4	46*	8.3*	94*	38*
O=C(NCCN1CCOCC1)c1cc(-c2cccs2)on1	-8	62*	.	37	17*	116*	55*
Cc1nc(NC(=O)c2ccc(Br)s2)sc1C(=O)N(C)C	46	5	.	.	8.4*	115*	33*
C=CCSc1nc(N)c(C#N)c(-c2ccccc2)c1C#N	10	6	-2	3	11*	18	17*
O=C(Nc1ccccc1Cl)c1ccccc1CC(O)(c1ccccc1)c1ccccc1	.	.	-3	.	14*	9	12*
CCCCOc1ccc(C(=O)NCC2(c3ccc(OC)cc3)CCOCC2)cc1	-3	1	.	.	16*	13	6
Cc1nc(NC(=O)c2ccccc2)sc1-c1csc(Nc2ccc(Cl)cc2Cl)n1	.	43	.	.	.	.	.
COc1cccc(NC(=O)Nc2ccncc2)c1	3	22	1	.	0	.	.
COc1ccc(-c2cc(-c3ccc(OC)c(OC)c3)n[nH]2)c(O)c1	.	4	.	.	1	.	.
COc1ccc(S(=O)(=O)N(C)C[C@H]2Oc3ccc(NC(=O)Cn4cnnn4)cc3CC(=O)N([C@@H](C)CO)C[C@H]2C)cc1	.	.	.	3	.	.	.
Nc1c(-c2ccccc2)cnc2c(-c3ccccc3)cnn12	.	-3	12	-55	8.4*	91*	35*
COCCNC(=O)C1CC(c2ccccc2[N+](=O)[O-])=NO1 (stereo unspecified)	15	3	0	3	1	.	.
O=C(CN1CCOCC1)N1CCCCN2[C@H](CO)[C@@H](c3ccc(-c4ccccc4F)cc3)[C@@H]2C1	.	.	.	-5	.	.	.
Cc1cccc(NCc2nc3ccccc3n2Cc2ccccc2)c1	.	8	21	20	3	.	.
CCCNC(=O)c1ccccc1NC(=O)c1ccccc1N(C)S(=O)(=O)c1ccccc1	9	2	-7	2	14*	8	19*
Cc1cccc2nc(COc3ccc4ccccc4c3Br)cn12	100*	16	0	.	12*	134*	48*
COc1ccc(C(O)c2nc(-c3cc4ccccc4o3)cs2)cc1 (stereo unspecified)	.	.	2	19	3	.	.
CN(C)CCCNC(=O)C[C@@H]1CC[C@@H]2[C@@H](COc3ccc(NC(=O)C4CCC4)cc3C(=O)N2C)O1	.	.	.	1	.	.	.
COc1ccccc1/C=N/NC(=O)c1ccccc1Cl	8	10	-1	.	1	.	.
CC(C)CNC(=O)c1ccccc1NC(=O)c1ccccc1N(C)S(=O)(=O)c1ccccc1	-12	10	-6	.	13*	12	2
CCOc1ccc2c(c1)c1nc3ccccc3nc1n2C	-2	.	4	16	7.7*	74*	21*
SMILES	MITF TRPM1 HTS	AHR activator	Wnt act	esBAF inh	GAA850 FXN act	GAA30 FXN cntr	GAA850 confirm
CC(C)N1C(=O)S/C(=C\c2ccc(-c3ccc(Cl)c(C(=O)O)c3)o2)C1=O	.	5	30	48*	8.2*	116*	38*
O=C(Cc1cccs1)N/N=C/C=C/c1ccccc1[N+](=O)[O-]	.	6	-1	.	2	.	.
O=C(Nc1ccc(Cl)cc1)c1ccc2c(=O)n3c(nc2c1)CCCCC3	.	7	1	50*	18*	63*	25*
O=c1nc(-c2ccccc2)c2cc(Cl)ccc2[nH]1	-5	3	.	-6	1	.	.
O=C(Nc1ccc(Cl)c(Cl)c1)C1=Cc2ccccc2OC1	75	10	3	57*	9.1*	86*	34*
COc1cccc(Nc2nc(C(N)CCc3ccccc3)cs2)n1 (stereo unspecified)	.	.	-2	-7	8.3*	-4	7.7*
NC(=S)N/N=C/c1cn(-c2ccccc2)nc1-c1cccnc1	46	39	11	.	7.8*	63*	19*
CCN1[C@@H]2Cn3c(ccc(-c4cccc(F)c4)c3=O)[C@H]1[C@@H](C(=O)N(C)C)[C@@H]2CO	.	.	.	-1	.	.	.
O=C(COc1ccc(N2C(=O)c3ccccc3C2=O)cc1)c1ccccc1	4	0	-5	.	1	.	.
Cn1cncc1C#Cc1ccc2c(=O)c3ccccc3oc2c1	68	-3	44*	?	7.9*	67*	40*
COCC#Cc1cnc2c(c1)C(=O)N([C@@H](C)CO)C[C@H](C)[C@@H](CN(C)C(C)=O)O2	.	.	.	1	.	.	.
O=[N+]([O-])c1ccccc1Nc1nc(-c2cccnc2)cs1	17	52*	27	34	9.1*	87*	26*
O=C(C[C@@H]1C=C[C@H](NC(=O)c2cccnc2)[C@@H](CO)O1)NCCN1CCCCC1	.	.	.	-3	.	.	.
C[C@@H]1CN([C@H](C)CO)C(=O)c2cc(NC(=O)NC3CCCCC3)ccc2O[C@@H](C)CCCCO[C@@H]1CN(C)S(=O)(=O)c1ccc(Cl)cc1	.	.	.	0	.	.	.
COc1ccc(NC(=O)N(C)C[C@@H]2Oc3ccc(NS(=O)(=O)c4cn(C)cn4)cc3C(=O)N([C@@H](C)CO)C[C@@H]2C)cc1	.	.	.	2	.	.	.
S=C(Nc1ccc(Oc2ccccc2)cc1)NC1CCCCCC1	-7	1	.	.	2	.	.
COC(=O)c1ccc2nc(NC(=O)C3CC3)sc2c1	61	-4	28	-22	4	.	.
Cc1cc(C)c(C(CC(=O)c2cccs2)C(C#N)C#N)c(C)c1 (stereo unspecified)	44	58*	49*	.	9.0*	100*	61*

Source: PubChem (several laboratories)
